# Data as given in PubChem BioAssay AID1159580 (chemical genetic matrix, 2015).
# “And” between values parts separate entries of the source, which are not always exact repeats. Identical values can stand only once. Among all 5,500 compounds or so, about 2,000 (36%) were called active. Another 18% or so got no clear call; they are omitted. Cut-off read from the data, not from the text of the source: active = normalized growth mostly below about 0.91 (no sharp cut-off); inconclusive = no clear call, values can overlap the other calls; inactive = mostly above about 0.92. This is one part of the list. More than one record can exist for a structure, and the calls need not agree.
# Assay: chemical genetic growth profiling, strain panel (AID 1159580);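 note: tested at 20 µM; growth read once vehicle control cultures reached saturation at 30 °C; 1 = growth at the plate median or of vehicle wells; lower values mean less growth of the strain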
# Settings: S. cerevisiae deletion strains, growth OD
compound,measurement,setting,value
O=c1[nH]cc(F)c(=O)[nH]1,normalized growth,"locus YAL021C, strain ccr4, stronger effect = lower value",0.841 (active)
same,normalized growth,"locus YAL026C, strain drs2, stronger effect = lower value",0.445 (active)
same,normalized growth,"locus YAL030W, strain snc1, stronger effect = lower value",0.642 (active)
same,normalized growth,"locus YAL040C, strain CLN3, stronger effect = lower value",1.05 (inactive)
same,normalized growth,"locus YBL061C, strain skt5, stronger effect = lower value",0.689 (active)
same,normalized growth,"locus YBR009C, strain hhf1, stronger effect = lower value",0.458 (active)
same,normalized growth,"locus YBR021W, strain FUR4, stronger effect = lower value",0.81 (active)
same,normalized growth,"locus YBR023C, strain chs3, stronger effect = lower value",0.678 (active)
same,normalized growth,"locus YBR171W, strain sec66, stronger effect = lower value",1.09 (inactive)
same,normalized growth,"locus YBR229C, strain ROT2, stronger effect = lower value",1.01 (inactive)
same,normalized growth,"locus YBR231C, strain swc5, stronger effect = lower value",0.639 (active)
same,normalized growth,"locus YBR279W, strain paf1, stronger effect = lower value",0.555 (active)
same,normalized growth,"locus YCL011C, strain gbp2, stronger effect = lower value",0.509 (active)
same,normalized growth,"locus YCL016C, strain dcc1, stronger effect = lower value",0.586 (active)
same,normalized growth,"locus YCL029C, strain bik1, stronger effect = lower value",0.717 (active)
same,normalized growth,"locus YCL061C, strain MRC1, stronger effect = lower value",0.702 (active)
same,normalized growth,"locus YCL069W, strain vba3, stronger effect = lower value",0.484 (active)
same,normalized growth,"locus YCR088W, strain abp1, stronger effect = lower value",0.651 (active)
same,normalized growth,"locus YDL005C, strain med2, stronger effect = lower value",0.977 (inactive)
same,normalized growth,"locus YDL035C, strain GPR1, stronger effect = lower value",0.591 (active)
same,normalized growth,"locus YDL040C, strain nat1, stronger effect = lower value",0.869 (active)
same,normalized growth,"locus YDL074C, strain BRE1, stronger effect = lower value",0.847 (inactive)
same,normalized growth,"locus YDL101C, strain DUN1, stronger effect = lower value",0.955 (inactive)
same,normalized growth,"locus YDL185W, strain tfp1, stronger effect = lower value",1 (inactive)
same,normalized growth,"locus YDL192W, strain arf1, stronger effect = lower value",0.715 (active)
same,normalized growth,"locus YDR001C, strain nth1, stronger effect = lower value",0.747 (active)
same,normalized growth,"locus YDR069C, strain doa4, stronger effect = lower value",0.636 (active)
same,normalized growth,"locus YDR101C, strain arx1, stronger effect = lower value",0.64 (active)
same,normalized growth,"locus YDR137W, strain rgp1, stronger effect = lower value",0.629 (active)
same,normalized growth,"locus YDR150W, strain NUM1, stronger effect = lower value",0.957 (inactive) and 0.85 (active)
same,normalized growth,"locus YDR159W, strain sac3, stronger effect = lower value",1.3 [resistant] (active)
same,normalized growth,"locus YDR162C, strain NBP2, stronger effect = lower value",0.693 (active)
same,normalized growth,"locus YDR195W, strain ref2",0.63 (active)
same,normalized growth,"locus YDR297W, strain sur2, stronger effect = lower value",0.676 (active)
same,normalized growth,"locus YDR318W, strain mcm21, stronger effect = lower value",0.701 (active)
same,normalized growth,"locus YDR334W, strain swr1, stronger effect = lower value",0.741 (active)
same,normalized growth,"locus YDR335W, strain msn5, stronger effect = lower value",0.538 (active)
same,normalized growth,"locus YDR363W, strain ESC2, stronger effect = lower value",0.864 (active)
same,normalized growth,"locus YDR388W, stronger effect = lower value",0.753 (active)
same,normalized growth,"locus YDR392W, strain spt3, stronger effect = lower value",0.476 (active)
same,normalized growth,"locus YDR502C, strain sam2, stronger effect = lower value",0.657 (active)
same,normalized growth,"locus YEL003W, strain gim4, stronger effect = lower value",0.518 (active)
same,normalized growth,"locus YEL037C, strain rad23, stronger effect = lower value",0.539 (active)
same,normalized growth,"locus YEL061C, strain CIN8 (second series), stronger effect = lower value",0.728 (active)
same,normalized growth,"locus YER002W, strain NOP16, stronger effect = lower value",1.04 (inactive)
same,normalized growth,"locus YER015W, strain faa2, stronger effect = lower value",0.702 (active)
same,normalized growth,"locus YER016W, strain bim1, stronger effect = lower value",0.629 (active)
same,normalized growth,"locus YER110C, stronger effect = lower value",1.01 (inactive)
same,normalized growth,"locus YER111C, strain swi4, stronger effect = lower value",0.858 (active)
same,normalized growth,"locus YER155C, strain BEM2 (second series), stronger effect = lower value",0.535 (active)
same,normalized growth,"locus YER155C, strain BEM2, stronger effect = lower value",1.01 (inactive)
same,normalized growth,"locus YER167W, strain BCK2, stronger effect = lower value",0.795 (active)
same,normalized growth,"locus YFR010W, strain ubp6, stronger effect = lower value",0.598 (active)
same,normalized growth,"locus YGL078C, strain dbp3, stronger effect = lower value",0.571 (active)
same,normalized growth,"locus YGL086W, strain mad1, stronger effect = lower value",0.743 (active)
same,normalized growth,"locus YGL167C, strain pmr1, stronger effect = lower value",1.03 (inactive)
same,normalized growth,"locus YGL173C, strain kem1, stronger effect = lower value",0.719 (active)
same,normalized growth,"locus YGL227W, strain vid30, stronger effect = lower value",0.856 (active)
same,normalized growth,"locus YGL240W, strain doc1, stronger effect = lower value",0.901 (inactive)
same,normalized growth,"locus YGL248W, strain PDE1, stronger effect = lower value",0.71 (active)
same,normalized growth,"locus YGL253W, strain hxk2, stronger effect = lower value",0.328 (active)
same,normalized growth,"locus YGR135W, strain pre9, stronger effect = lower value",0.871 (active)
same,normalized growth,"locus YGR229C, strain SMI1, stronger effect = lower value",0.948 (inactive)
same,normalized growth,"locus YGR252W, strain gcn5, stronger effect = lower value",0.757 (active)
same,normalized growth,"locus YHR013C, strain ard1, stronger effect = lower value",0.846 (inactive)
same,normalized growth,"locus YHR027C, strain rpn1, stronger effect = lower value",0.625 (active)
same,normalized growth,"locus YHR030C, strain SLT2, stronger effect = lower value",0.918 (active) and 0.61 (active)
same,normalized growth,"locus YHR079C, strain IRE1 (second series), stronger effect = lower value",0.665 (active)
same,normalized growth,"locus YHR079C, strain IRE1, stronger effect = lower value",0.553 (active)
same,normalized growth,"locus YHR094C, strain hxt1, stronger effect = lower value",0.944 (inactive)
same,normalized growth,"locus YHR129C, strain ARP1, stronger effect = lower value",0.896 (active)
same,normalized growth,"locus YHR142W, strain chs7, stronger effect = lower value",0.484 (active)
same,normalized growth,"locus YHR200W, strain rpn10, stronger effect = lower value",0.906 (active)
same,normalized growth,"locus YIL066C, strain RNR3, stronger effect = lower value",0.848 (active)
same,normalized growth,"locus YIL073C, strain SPO22, stronger effect = lower value",0.762 (inactive)
same,normalized growth,"locus YIL125W, strain kgd1, stronger effect = lower value",0.851 (active)
same,normalized growth,"locus YIR030C, strain dcg1, stronger effect = lower value",0.838 (active)
same,normalized growth,"locus YJL092W, strain hpr5, stronger effect = lower value",0.476 (active)
same,normalized growth,"locus YJL095W, strain BCK1 (second series), stronger effect = lower value",0.689 (active)
same,normalized growth,"locus YJL095W, strain BCK1, stronger effect = lower value",0.661 (active) and 0.616 (active)
same,normalized growth,"locus YJL115W, strain asf1, stronger effect = lower value",0.697 (active)
same,normalized growth,"locus YJL129C, strain trk1, stronger effect = lower value",0.642 (active)
same,normalized growth,"locus YJL134W, strain LCB3, stronger effect = lower value",1.04 (inactive)
same,normalized growth,"locus YJL154C, strain vps35, stronger effect = lower value",0.756 (active)
same,normalized growth,"locus YJL164C, strain tpk1, stronger effect = lower value",0.463 (active)
same,normalized growth,"locus YJL166W, strain qcr8, stronger effect = lower value",0.577 (active)
same,normalized growth,"locus YJL168C, strain set2, stronger effect = lower value",1.02 (inactive)
same,normalized growth,"locus YJL187C, strain SWE1 (second series), stronger effect = lower value",0.722 (active)
same,normalized growth,"locus YJL187C, strain SWE1, stronger effect = lower value",0.77 (active)
same,normalized growth,"locus YJR043C, strain POL32, stronger effect = lower value",0.669 (active)
same,normalized growth,"locus YJR066W, strain TOR1, stronger effect = lower value",0.532 (active)
same,normalized growth,"locus YJR075W, strain HOC1, stronger effect = lower value",0.835 (active)
